Laboratory results taken from PubChem BioAssay (EPA / NIEHS).
The source made the active and inactive calls. The calls were made as follows: active = hit-call score of the fitted dose curve at least 0.9, where 1 is the maximum; inactive = score below 0.9.

Columns and labels:
Conditions in all cases: mRNA level, 48 h; actives raise or lower the signal
[1] = read-out: ATP-citrate lyase (ACLY), ACLY (gene 47); experiment: LTEA_HepaRG_ACLY: Life Technologies and Expression Analysis (LTEA) Assay for ATP-citrate lyase (ACLY) using HepaRG (AID 2283466)
Outline: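 qRT-PCR readout of ACLY transcript after 48 h chemical treatment of HepaRG cells; expression normalized to three housekeeping genes. Eight-point half-log series, highest 100 uM, 0.5% DMSO vehicle. Gain or loss fitted against DMSO baseline.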

[2] = read-out: Peroxisomal acyl-coenzyme A oxidase 1 (ACOX1) gene, ACOX1 (gene 51); experiment: LTEA_HepaRG_ACOX1: Life Technologies and Expression Analysis (LTEA) Assay for Peroxisomal acyl-coenzyme A oxidase 1 (ACOX1) gene using HepaRG (AID 2283467)
Outline: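 HepaRG, 48 h chemical exposure, 8-pt half-log series from 100 uM top, 0.5% DMSO vehicle, duplicates. Readout: ACOX1 mRNA by Fluidigm qRT-PCR, housekeeping-normalized; bidirectional fit vs DMSO baseline.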

[3] = read-out: Alkaline Phosphatase, Placental (ALPP) gene, ALPP (gene 250); experiment: LTEA_HepaRG_ALPP: Life Technologies and Expression Analysis (LTEA) Assay for Alkaline Phosphatase, Placental (ALPP) gene using HepaRG (AID 2283468)
Outline: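 ALPP transcript level, measured by qRT-PCR and normalized to three housekeeping genes (ACTB, GAPDH, POLR2A), after 48 h dosing of differentiated HepaRG in serum-free induction medium. Top concentration 100 uM with half-log dilutions (8 points, 0.5% DMSO, duplicates); bidirectional fitting relative to DMSO.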

[4] = read-out: Bcl-2 (BAD) gene, BAD (gene 572); experiment: LTEA_HepaRG_BAD: Life Technologies and Expression Analysis (LTEA) Assay for Bcl-2 (BAD) gene using HepaRG (AID 2283469)
Outline: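 HepaRG, 48 h exposure, 8-pt half-log curve from 100 uM in 0.5% DMSO, duplicates. Readout: TaqMan qRT-PCR for BAD mRNA, housekeeping-normalised (ACTB/GAPDH/POLR2A); gain or loss fitted against DMSO baseline.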

[5] = read-out: Bcl-2 (BAX) gene, BAX (gene 581); experiment: LTEA_HepaRG_BAX: Life Technologies and Expression Analysis (LTEA) Assay for Bcl-2 (BAX) gene using HepaRG (AID 2283470)
Outline: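 Gene expression measured by Fluidigm qRT-PCR with three housekeeping genes for normalisation. HepaRG cells, plated 48 h beforehand, treated 48 h at up to 100 uM (8-point, half-log) in 0.5% DMSO. Bidirectional fitting versus DMSO.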

[6] = read-out: adenosine kinase (ADK) gene, ADK (gene 132); experiment: LTEA_HepaRG_ADK: Life Technologies and Expression Analysis (LTEA) Assay for adenosine kinase (ADK) gene using HepaRG (AID 2283471)
Outline: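 Read-out is ADK transcript level measured by qRT-PCR and normalised to three housekeeping genes. Cells are human HepaRG, dosed for 48 h at up to 100 uM in 0.5% DMSO. Gain or loss of signal is fitted against DMSO controls.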

[7] = read-out: Alpha-fetoprotein (AFP) gene, AFP (gene 174); experiment: LTEA_HepaRG_AFP: Life Technologies and Expression Analysis (LTEA) Assay for Alpha-fetoprotein (AFP) gene using HepaRG (AID 2283472)
Outline: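 AFP transcript measured by TaqMan qRT-PCR with three housekeeping genes for normalization, after 48 h chemical treatment of HepaRG cells (top 100 uM, half-log steps, 0.5% DMSO). Gain or loss fitted against vehicle.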

BCL2L11 (gene 10018) = experiment: LTEA_HepaRG_BCL2L11: Life Technologies and Expression Analysis (LTEA) Assay for Bcl-2 (BCL2L11) gene using HepaRG (AID 2283473)
Outline: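 BCL2L11 transcript levels are measured by Fluidigm qRT-PCR, normalized to three housekeeping genes. HepaRG cultures were plated 48 h, then treated 48 h with test chemical (top 100 uM, half-log, 0.5% DMSO vehicle); curves were fitted bidirectionally against DMSO.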

[8] = read-out: Apolipoprotein A-V (APOA5) gene, APOA5 (gene 116519); experiment: LTEA_HepaRG_APOA5: Life Technologies and Expression Analysis (LTEA) Assay for Apolipoprotein A-V (APOA5) gene using HepaRG (AID 2283474)
Outline: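 APOA5 transcript levels were quantified by qRT-PCR, normalized to three housekeeping genes, after 48 h chemical treatment of HepaRG cells (8 points, 100 uM maximum, half-log steps, 0.5% DMSO). Curves fitted in both directions against vehicle.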

[9] = read-out: Apoptosis regulator Bcl-2 (Homo sapiens) (UniProt P10415); experiment: LTEA_HepaRG_BCL2: Life Technologies and Expression Analysis (LTEA) Assay for Bcl-2 gene using HepaRG (AID 2283475)
Outline: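 qRT-PCR of BCL2 transcript, normalized to three housekeeping genes (ACTB, GAPDH, POLR2A), after 48 h chemical exposure of HepaRG cells; concentrations top 100 uM with half-log dilutions, 0.5% DMSO vehicle, duplicates; changes up or down fitted relative to vehicle.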

[10] = read-out: Bcl-2 (BID) gene, BID (gene 637); experiment: LTEA_HepaRG_BID: Life Technologies and Expression Analysis (LTEA) Assay for Bcl-2 (BID) gene using HepaRG (AID 2283476)
Outline: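 Duplicate 48 h treatments of HepaRG cells in serum-free induction medium spanned 100 uM downward in half-log steps, 0.5% DMSO. Transcript change quantified by qRT-PCR against three housekeeping genes, fitted up or down versus DMSO.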

Caspase-3 (Homo sapiens) = Caspase-3 (Homo sapiens) (UniProt P42574); experiment: LTEA_HepaRG_CASP3: Life Technologies and Expression Analysis (LTEA) Assay for cysteine-aspartic acid protease (CASP3) using HepaRG (AID 2283477)
Caspase-3 (Homo sapiens), sequence (P42574 whole entry, looked up): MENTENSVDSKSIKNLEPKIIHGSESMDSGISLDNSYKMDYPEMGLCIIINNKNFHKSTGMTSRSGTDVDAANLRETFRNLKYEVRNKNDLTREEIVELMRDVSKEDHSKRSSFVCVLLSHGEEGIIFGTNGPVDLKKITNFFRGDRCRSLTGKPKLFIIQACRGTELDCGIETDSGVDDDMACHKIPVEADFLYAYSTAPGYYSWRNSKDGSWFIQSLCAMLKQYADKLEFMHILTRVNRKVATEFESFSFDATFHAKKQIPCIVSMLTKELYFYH
Outline: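 Expression of CASP3 was quantified by TaqMan qRT-PCR against three housekeeping genes (ACTB, GAPDH, POLR2A), bidirectionally versus 0.5% DMSO. HepaRG cultures received compounds in duplicate, top 100 uM with half-log steps, for 48 h in serum-free induction medium.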

[11] = read-out: Cytochrome P450 (CYP24A1), CYP24A1 (gene 1591); experiment: LTEA_HepaRG_CYP24A1: Life Technologies and Expression Analysis (LTEA) Assay for Cytochrome P450 (CYP24A1) using HepaRG (AID 2283478)
Outline: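 mRNA of CYP24A1 quantified by TaqMan qRT-PCR (ACTB/GAPDH/POLR2A normalization) after 48 h chemical exposure of HepaRG cells, top concentration 100 uM, half-log steps, 0.5% DMSO vehicle, duplicates. Curves fitted bidirectionally against DMSO baseline.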

[12] = read-out: Cytochrome P450 (CYP1A2), CYP1A2 (gene 1544); experiment: LTEA_HepaRG_CYP1A2: Life Technologies and Expression Analysis (LTEA) Assay for Cytochrome P450 (CYP1A2) using HepaRG (AID 2283479)
Outline: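 CYP1A2 transcript measured by TaqMan qRT-PCR against three housekeeping genes after 48-hour chemical exposure of HepaRG cells. Eight-point half-log series topping at 100 uM in 0.5% DMSO, duplicates; gain or loss fitted relative to vehicle.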

[13] = read-out: cysteine-aspartic acid protease (CASP8), CASP8 (gene 841); experiment: LTEA_HepaRG_CASP8: Life Technologies and Expression Analysis (LTEA) Assay for cysteine-aspartic acid protease (CASP8) using HepaRG (AID 2283480)
Outline: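 qRT-PCR readout of CASP8 mRNA, normalized to three housekeeping genes, after 48 h chemical exposure of HepaRG cells; 8-point half-log series, top 100 uM, 0.5% DMSO vehicle. Bidirectional curve fitting against DMSO baseline.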

[14] = read-out: Cytochrome P450 (CYP2B6), CYP2B6 (gene 1555); experiment: LTEA_HepaRG_CYP2B6: Life Technologies and Expression Analysis (LTEA) Assay for Cytochrome P450 (CYP2B6) using HepaRG (AID 2283481)
Outline: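 CYP2B6 transcript level quantified by qRT-PCR against three housekeeping genes, fitted bidirectionally relative to DMSO. HepaRG cultures received chemicals for 48 h, 8-point half-log series from 100 uM in 0.5% DMSO, duplicate wells, serum-free induction medium.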

[15] = read-out: Cytochrome P450 2C19 (Homo sapiens) (UniProt P33261); experiment: LTEA_HepaRG_CYP2C19: Life Technologies and Expression Analysis (LTEA) Assay for CYP2C19 using HepaRG (AID 2283482)
Outline: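 CYP2C19 transcript levels by qRT-PCR, normalized to three housekeeping genes, in HepaRG cells after 48 h chemical exposure. Eight-point half-log series topping at 100 uM, 0.5% DMSO vehicle. Increases and decreases both fitted against DMSO.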

CYP2C8 (gene 1558) = experiment: LTEA_HepaRG_CYP2C8: Life Technologies and Expression Analysis (LTEA) Assay for CYP2C8 using HepaRG (AID 2283483)
Outline: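 HepaRG (human liver line), 48 h chemical exposure, 8-pt half-log series from 100 uM, 0.5% DMSO vehicle. Readout: CYP2C8 transcript by qRT-PCR, housekeeping-normalized. Bidirectional fit vs DMSO baseline.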

CYP2C9 (gene 1559) = experiment: LTEA_HepaRG_CYP2C9: Life Technologies and Expression Analysis (LTEA) Assay for CYP2C9 using HepaRG (AID 2283484)
Outline: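 HepaRG, 48 h dosing, 8-pt half-log series, top 100 uM, 0.5% DMSO vehicle. Read-out: CYP2C9 transcript by TaqMan qRT-PCR, housekeeping-normalized (ACTB/GAPDH/POLR2A). Gain or loss fitted vs DMSO baseline.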

CYP2E1 (gene 1571) = experiment: LTEA_HepaRG_CYP2E1: Life Technologies and Expression Analysis (LTEA) Assay for CYP2E1 using HepaRG (AID 2283485)
Outline: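 CYP2E1 transcript measured by Fluidigm qRT-PCR against three housekeeping genes in human HepaRG cells treated 48 h (top 100 uM, half-log steps, 0.5% DMSO vehicle). Gain or loss fitted relative to DMSO baseline.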

Measured: AC50

Cytochrome P450 2C19 (Homo sapiens), sequence (P33261 whole entry, looked up): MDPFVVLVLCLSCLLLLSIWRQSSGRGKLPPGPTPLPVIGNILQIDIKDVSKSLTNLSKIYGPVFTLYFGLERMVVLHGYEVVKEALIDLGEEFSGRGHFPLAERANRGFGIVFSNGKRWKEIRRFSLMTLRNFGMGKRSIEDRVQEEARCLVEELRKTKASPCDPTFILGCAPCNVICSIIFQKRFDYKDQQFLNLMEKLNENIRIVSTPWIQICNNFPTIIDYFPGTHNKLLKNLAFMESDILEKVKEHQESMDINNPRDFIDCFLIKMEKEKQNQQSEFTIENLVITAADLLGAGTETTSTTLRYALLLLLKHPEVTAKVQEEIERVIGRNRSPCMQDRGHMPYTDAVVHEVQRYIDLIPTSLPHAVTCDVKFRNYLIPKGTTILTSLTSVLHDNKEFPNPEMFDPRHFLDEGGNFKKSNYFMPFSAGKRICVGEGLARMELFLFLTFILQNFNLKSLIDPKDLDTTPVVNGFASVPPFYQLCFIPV
Apoptosis regulator Bcl-2 (Homo sapiens), sequence (P10415 whole entry, looked up): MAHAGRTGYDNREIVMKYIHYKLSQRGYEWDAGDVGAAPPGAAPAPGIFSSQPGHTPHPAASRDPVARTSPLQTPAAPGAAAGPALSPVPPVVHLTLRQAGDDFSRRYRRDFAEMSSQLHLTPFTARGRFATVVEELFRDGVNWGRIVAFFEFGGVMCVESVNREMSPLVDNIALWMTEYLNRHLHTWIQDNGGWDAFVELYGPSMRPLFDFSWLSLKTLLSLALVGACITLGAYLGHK

CCC(C)=NO
active: [12] 49.8 µM
inactive: all other assays above
